Assay results reported in PubChem BioAssay AID1159580 (chemical genetic matrix, 2015).
“And” between values parts separate entries of the source, which are not always exact repeats. Identical values can stand only once. Screen size: about 5,500 compounds; about 2,000 (36%) were called active. Roughly 18% stayed inconclusive and do not appear here. Rule as the data show it: active = normalized growth mostly below about 0.91 (no sharp cut-off); inconclusive = no clear call, values can overlap the other calls; inactive = mostly above about 0.92. The list shows a part of the results.

Test: chemical genetic growth profiling, strain panel (AID 1159580);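 also: tested at 20 µM; growth read once vehicle control cultures reached saturation at 30 °C; 1 = growth at the plate median or of vehicle wells; lower values mean less growth of the strain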
Conditions: S. cerevisiae deletion strains, growth OD

Measured: normalized growth

N=c1ccn2c(n1)O[C@@H]1C2O[C@H](CO)[C@H]1O (stereo not given in full)
inactive: locus YAL021C, strain ccr4, stronger effect = lower value 1.02 | locus YAL026C, strain drs2, stronger effect = lower value 0.981 | locus YAL030W, strain snc1, stronger effect = lower value 0.987 | locus YBL061C, strain skt5, stronger effect = lower value 0.985 | locus YBR009C, strain hhf1, stronger effect = lower value 0.965 | locus YBR021W, strain FUR4, stronger effect = lower value 1.01 | locus YBR023C, strain chs3, stronger effect = lower value 0.99 | locus YBR171W, strain sec66, stronger effect = lower value 0.988 | locus YBR229C, strain ROT2, stronger effect = lower value 1 | locus YBR231C, strain swc5, stronger effect = lower value 0.98 | locus YBR279W, strain paf1, stronger effect = lower value 0.992 | locus YCL011C, strain gbp2, stronger effect = lower value 0.984 | locus YCL016C, strain dcc1, stronger effect = lower value 0.983 | locus YCL029C, strain bik1, stronger effect = lower value 1.01 | locus YCL061C, strain MRC1, stronger effect = lower value 0.988 | locus YCL069W, strain vba3, stronger effect = lower value 0.991 | locus YCR088W, strain abp1, stronger effect = lower value 0.993 | locus YDL005C, strain med2, stronger effect = lower value 0.992 | locus YDL035C, strain GPR1, stronger effect = lower value 1.01 | locus YDL040C, strain nat1, stronger effect = lower value 0.979 | locus YDL074C, strain BRE1, stronger effect = lower value 1.02 | locus YDL101C, strain DUN1, stronger effect = lower value 1.01 | locus YDL185W, strain tfp1, stronger effect = lower value 1.01 | locus YDL192W, strain arf1, stronger effect = lower value 1.01 | locus YDR001C, strain nth1, stronger effect = lower value 0.982 | locus YDR069C, strain doa4, stronger effect = lower value 0.962 | locus YDR101C, strain arx1, stronger effect = lower value 0.987 | locus YDR137W, strain rgp1, stronger effect = lower value 0.982 | locus YDR159W, strain sac3, stronger effect = lower value 0.939 | locus YDR162C, strain NBP2, stronger effect = lower value 1.01 | locus YDR195W, strain ref2 0.91 | locus YDR297W, strain sur2, stronger effect = lower value 0.996 | locus YDR318W, strain mcm21, stronger effect = lower value 1 | locus YDR334W, strain swr1, stronger effect = lower value 0.985 | locus YDR335W, strain msn5, stronger effect = lower value 0.979 | locus YDR388W, stronger effect = lower value 1.01 | locus YDR392W, strain spt3, stronger effect = lower value 0.83 | locus YDR502C, strain sam2, stronger effect = lower value 1.03 | locus YEL003W, strain gim4, stronger effect = lower value 0.984 | locus YEL037C, strain rad23, stronger effect = lower value 0.991 | locus YEL061C, strain CIN8 (second series), stronger effect = lower value 0.984 | locus YEL061C, strain CIN8, stronger effect = lower value 1.01 | locus YER015W, strain faa2, stronger effect = lower value 0.985 | locus YER016W, strain bim1, stronger effect = lower value 0.982 | locus YER110C, stronger effect = lower value 1.01 | locus YER111C, strain swi4, stronger effect = lower value 0.974 | locus YER155C, strain BEM2 (second series), stronger effect = lower value 0.949 | locus YER155C, strain BEM2, stronger effect = lower value 1 | locus YER167W, strain BCK2, stronger effect = lower value 1.01 | locus YFR010W, strain ubp6, stronger effect = lower value 0.975 | locus YGL078C, strain dbp3, stronger effect = lower value 1.01 | locus YGL086W, strain mad1, stronger effect = lower value 1.01 | locus YGL167C, strain pmr1, stronger effect = lower value 0.984 | locus YGL173C, strain kem1, stronger effect = lower value 0.981 | locus YGL227W, strain vid30, stronger effect = lower value 0.984 | locus YGL240W, strain doc1, stronger effect = lower value 0.959 | locus YGL248W, strain PDE1, stronger effect = lower value 1.01 | locus YGL253W, strain hxk2, stronger effect = lower value 0.981 | locus YGR078C, strain PAC10, stronger effect = lower value 1.01 | locus YGR135W, strain pre9, stronger effect = lower value 1.03 | locus YGR252W, strain gcn5, stronger effect = lower value 0.988 | locus YHR013C, strain ard1, stronger effect = lower value 0.939 | locus YHR027C, strain rpn1, stronger effect = lower value 0.989 | locus YHR030C, strain SLT2, stronger effect = lower value 1.01 and 0.988 | locus YHR079C, strain IRE1 (second series), stronger effect = lower value 1 | locus YHR079C, strain IRE1, stronger effect = lower value 0.985 | locus YHR094C, strain hxt1, stronger effect = lower value 1.01 | locus YHR129C, strain ARP1, stronger effect = lower value 0.997 | locus YHR142W, strain chs7, stronger effect = lower value 1.04 | locus YHR200W, strain rpn10, stronger effect = lower value 1.01 | locus YIL066C, strain RNR3, stronger effect = lower value 1.01 | locus YIL073C, strain SPO22, stronger effect = lower value 1.04 | locus YIL125W, strain kgd1, stronger effect = lower value 1 | locus YIR030C, strain dcg1, stronger effect = lower value 1.02 | locus YJL092W, strain hpr5, stronger effect = lower value 0.982 | locus YJL095W, strain BCK1 (second series), stronger effect = lower value 0.99 | locus YJL095W, strain BCK1, stronger effect = lower value 1.04 and 0.994 | locus YJL115W, strain asf1, stronger effect = lower value 1 | locus YJL129C, strain trk1, stronger effect = lower value 0.999 | locus YJL134W, strain LCB3, stronger effect = lower value 1.01 | locus YJL154C, strain vps35, stronger effect = lower value 0.988 | locus YJL164C, strain tpk1, stronger effect = lower value 1.01 | locus YJL166W, strain qcr8, stronger effect = lower value 0.99 | locus YJL168C, strain set2, stronger effect = lower value 1.01 | locus YJL187C, strain SWE1 (second series), stronger effect = lower value 1.02 | locus YJL187C, strain SWE1, stronger effect = lower value 0.984 | locus YJR043C, strain POL32, stronger effect = lower value 1.01 | locus YJR066W, strain TOR1, stronger effect = lower value 0.908 | locus YKL009W, strain mrt4, stronger effect = lower value 1.02 | locus YKL068W, stronger effect = lower value 1.01 | locus YKL085W, strain MDH1 (second series), stronger effect = lower value 1.02 | locus YKL085W, strain MDH1, stronger effect = lower value 1.02 | locus YKL160W, strain elf1, stronger effect = lower value 1.02 | locus YKL190W, strain CNB1, stronger effect = lower value 1.01 | locus YKR001C, strain vps1, stronger effect = lower value 1 | locus YKR026C, strain gcn3, stronger effect = lower value 0.989 | locus YKR091W, strain srl3, stronger effect = lower value 0.99 | locus YLL001W, strain dnm1, stronger effect = lower value 0.982 | locus YLL026W, stronger effect = lower value 0.987 | locus YLL041C, strain sdh2, stronger effect = lower value 0.992 | locus YLR027C, strain aat2, stronger effect = lower value 0.985 | locus YLR039C, strain RIC1, stronger effect = lower value 1 | locus YLR058C, strain SHM2, stronger effect = lower value 1.01 | locus YLR102C, strain apc9, stronger effect = lower value 1.01 | locus YLR113W, strain HOG1, stronger effect = lower value 0.989 | locus YLR221C, strain rsa3, stronger effect = lower value 1.01 | locus YLR258W, strain gsy2, stronger effect = lower value 0.984 | locus YLR262C, strain YPT6 (second series), stronger effect = lower value 1.01 | locus YLR262C, strain YPT6, stronger effect = lower value 1.02 | locus YLR268W, strain sec22, stronger effect = lower value 1 | locus YLR320W, strain mms22, stronger effect = lower value 0.971 | locus YLR330W, strain CHS5, stronger effect = lower value 1 | locus YLR342W, strain FKS1 (second series), stronger effect = lower value 1.01 | locus YLR342W, strain FKS1, stronger effect = lower value 0.985 | locus YLR357W, strain rsc2, stronger effect = lower value 0.95 | locus YLR370C, strain arc18, stronger effect = lower value 0.991 | locus YLR371W, strain rom2, stronger effect = lower value 1.01 | locus YLR384C, strain iki3, stronger effect = lower value 0.997 | locus YLR418C, strain cdc73, stronger effect = lower value 1.01 | locus YML016C, strain PPZ1, stronger effect = lower value 1.01 | locus YML032C, strain rad52, stronger effect = lower value 1 | locus YML120C, strain ndi1, stronger effect = lower value 1.01 | locus YML124C, strain tub3, stronger effect = lower value 1.01 | locus YMR058W, strain fet3, stronger effect = lower value 0.992 | locus YMR078C, strain ctf18, stronger effect = lower value 1.01 | locus YMR125W, strain sto1, stronger effect = lower value 0.951 | locus YMR129W, stronger effect = lower value 0.997 | locus YMR205C, strain PFK2, stronger effect = lower value 0.957 | locus YMR223W, strain ubp8, stronger effect = lower value 1.02 | locus YMR231W, strain pep5, stronger effect = lower value 0.991 | locus YMR307W, strain GAS1, stronger effect = lower value 1.02 | locus YNL067W, strain RPL9B, stronger effect = lower value 1.03 | locus YNL071W, strain lat1, stronger effect = lower value 0.994 | locus YNL153C, strain GIM3, stronger effect = lower value 1.02 | locus YNL183C, strain NPR1, stronger effect = lower value 0.941 | locus YNL209W, strain ssb2, stronger effect = lower value 1 | locus YNL233W, strain BNI4, stronger effect = lower value 1.01 | locus YNL248C, strain rpa49, stronger effect = lower value 1.01 | locus YNL250W, strain rad50, stronger effect = lower value 1 | locus YNL271C, strain bni1, stronger effect = lower value 1.02 | locus YNL298W, strain CLA4, stronger effect = lower value 1.01 | locus YNL307C, strain MCK1, stronger effect = lower value 1.01 | locus YNL322C, strain KRE1 (second series), stronger effect = lower value 1 | locus YNR049C, strain mso1, stronger effect = lower value 0.986 | locus YNR052C, strain pop2, stronger effect = lower value 1.02 | locus YOL006C, strain TOP1, stronger effect = lower value 1.09 | locus YOL012C, strain htz1 1.21 | locus YOL147C, strain pex11, stronger effect = lower value 1.01 | locus YOR001W, strain rrp6, stronger effect = lower value 1.01 | locus YOR061W, strain CKA2, stronger effect = lower value 1.01 | locus YOR069W, strain VPS5, stronger effect = lower value 1.01 | locus YOR070C, strain gyp1, stronger effect = lower value 0.995 | locus YOR080W, strain dia2, stronger effect = lower value 0.965 | locus YOR083W, strain WHI5, stronger effect = lower value 1.03 | locus YOR106W, strain vam3, stronger effect = lower value 1.02 | locus YOR136W, strain idh2, stronger effect = lower value 1.01 | locus YOR144C, strain elg1, stronger effect = lower value 1 | locus YOR184W, strain ser1, stronger effect = lower value 1.01 | locus YOR231W, strain MKK1, stronger effect = lower value 0.999 | locus YOR265W, strain rbl2, stronger effect = lower value 0.99 | locus YOR270C, strain vph1, stronger effect = lower value 0.983 | locus YOR290C, strain snf2, stronger effect = lower value 0.974 | locus YOR316C, strain cot1, stronger effect = lower value 1.02 | locus YPL051W, strain arl3, stronger effect = lower value 1 | locus YPL055C, strain LGE1, stronger effect = lower value 1.02 | locus YPL078C, strain atp4, stronger effect = lower value 1.01 | locus YPL106C, strain sse1, stronger effect = lower value 0.979 | locus YPL240C, strain hsp82, stronger effect = lower value 0.993 | locus YPL241C, strain CIN2, stronger effect = lower value 1.02 | locus YPL256C, strain CLN2, stronger effect = lower value 1.04 | locus YPR119W, strain clb2, stronger effect = lower value 1 | locus YPR141C, strain kar3, stronger effect = lower value 1.01 | locus YPR163C, strain tif3, stronger effect = lower value 1.01 | locus YPR167C, strain met16, stronger effect = lower value 1 | strain wtn01, stronger effect = lower value 1
